High-throughput results: PubChem BioAssay, several laboratories
Rows were chosen to be rich in hits. Some 5.4% of all compounds tested hit in one or more screens of this group.
Exocytosis inh = LAMP-1 surface exposure blockers, TALL-104 cells – cell-based, flow cytometry, MLPCN library, primary screen. inhibition, % at 10 µM. AID 651702, 2012. 360,000 compounds, 0.66% hits. TALL-104 LAMP-1 surface exposure; cells stimulated with thapsigargin and PMA;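 active = inhibition above about 55%, limit read from the data; inconclusive = no clear call, values can overlap the other calls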
GASC-1 inh = inhibitors of GASC-1 histone demethylase, primary screen, biochemical, fluorescence, DELFIA europium; inhibition, % at 2.35 µM; Lysine-specific demethylase 4C (Homo sapiens), Q9H3R0; GST-JMJD2C(1-420) H3K9me3 demethylation; AID 2099, 2009; 330,000 compounds, 0.069% hits;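 active = more than half of a compound's replicate wells show inhibition beyond 50%, single wells judged on their own value; inconclusive = some, but no more than half, of replicates pass 50% inhibition; inactive = no replicate passes 50% inhibition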;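 note: signal counts dimethyl H3K9 product captured on neutravidin plate; 0% = median of DMSO wells and 100% = 0.3 times that DMSO median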
Target sequence (Q9H3R0 1-420 limits assumed): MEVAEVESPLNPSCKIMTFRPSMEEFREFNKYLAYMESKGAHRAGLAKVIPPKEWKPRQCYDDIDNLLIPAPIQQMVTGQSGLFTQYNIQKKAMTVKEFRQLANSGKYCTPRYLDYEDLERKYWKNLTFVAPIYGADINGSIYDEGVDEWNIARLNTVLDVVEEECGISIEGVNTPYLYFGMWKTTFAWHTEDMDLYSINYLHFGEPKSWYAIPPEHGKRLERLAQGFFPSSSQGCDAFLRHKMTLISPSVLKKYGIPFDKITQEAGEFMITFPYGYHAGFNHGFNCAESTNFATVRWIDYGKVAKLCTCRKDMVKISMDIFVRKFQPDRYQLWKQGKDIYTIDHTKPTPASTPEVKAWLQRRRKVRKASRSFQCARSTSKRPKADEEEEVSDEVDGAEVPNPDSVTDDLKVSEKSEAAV
SMARCA2 act = SMARCA2 (BRM) function activators, primary screen, cell-based, luminescence, high throughput; activation, % at 9.1 µM; AID 652017, 2013; MG213 cells, MMTV-luciferase reporter, dexamethasone, overnight; 370,000 compounds, 1% hits; in the data active = activation above about 7.8%;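 note: 0% = vehicle wells and 100% = reference activator wells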
ALR inh = inhibitors of human ALR sulfhydryl oxidase, primary screen, biochemical, H2O2 detection, HRP-luminol luminescence, single point; FAD-linked sulfhydryl oxidase ALR (Homo sapiens), P55789; purified ALR, DTT oxidation; inhibition, % (concentration not given with the values); 290,000 compounds, 3.8% hits;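 active = mean replicate inhibition above about 79%, with every replicate also reaching it, limit read from the data; inconclusive = only one of the two criteria met; inactive = mean below limit and not every replicate reaching it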
Target sequence (P55789 whole entry, looked up): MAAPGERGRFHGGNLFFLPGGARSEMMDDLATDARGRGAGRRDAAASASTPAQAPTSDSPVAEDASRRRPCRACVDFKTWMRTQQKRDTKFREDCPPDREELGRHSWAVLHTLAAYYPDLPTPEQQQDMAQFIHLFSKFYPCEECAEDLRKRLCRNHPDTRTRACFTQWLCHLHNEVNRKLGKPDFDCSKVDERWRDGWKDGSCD
PfM18AAP inh = PfM18AAP inhibitors, malaria aminopeptidase, primary screen, biochemical, QFRET, recombinant enzyme | inhibition, % at 7.35 µM | 290,000 compounds, 1.2% hits | M18 aspartyl aminopeptidase (Plasmodium falciparum 3D7) | H-Glu-NHMec fluorogenic cleavage;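 active = inhibition above the campaign mean inhibition over all tested compounds plus 3 SD, cut at about 28% in these data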;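 note: 0% = plate median of test compound wells and 100% = 2 mM ZnCl2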
MIN6 prolif = inducers of MIN6 beta-cell proliferation, primary screen, ATP luminescence, uHTS | MIN6 cells proliferation, ATPlite luminescence, 48 h; cells starved in 0.2% serum; 100% = growth in 10% serum | proliferation, % at 10 µM | 330,000 compounds, 0.29% hits;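 active = compounds whose signal lies at least 3.5 SD above the mean of all wells on their plate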;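 note: 0% = DMSO-treated cells in low-serum medium and 100% = 10% serum control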
* hit, by the source's call.

How did CCOC(=O)/C(=C/c1ccc(OC(=O)c2ccncc2)cc1)C(C)=O do in these assays?
Exocytosis inh: -2; GASC-1 inh: 5; SMARCA2 act: 0; ALR inh: 60; PfM18AAP inh: -2; MIN6 prolif: 1

What do the screens show for `COc1cc(/C=C2/C(=O)NN(c3ccccc3)C2=O)cc(Br)c1O`?
Exocytosis inh: -7; GASC-1 inh: 14; SMARCA2 act: -1; ALR inh: 99*; PfM18AAP inh: 21; MIN6 prolif: -2

How did C[C@@H]1CN([C@H](C)CO)C(=O)c2ccccc2-c2ccccc2CO[C@@H]1CN(C)C(=O)Nc1ccccc1 do in these assays?
SMARCA2 act: -2

Results for COc1ccc2c(c1)CCCN2C(=O)C1CCCN(S(=O)(=O)c2c(C(C)C)cc(C(C)C)cc2C(C)C)C1 (configuration not stated) ?
SMARCA2 act: -3

What do the screens show for `CC(=O)c1cccc(NC(=O)CSc2ncc(C(=O)Nc3ccccc3)c(=O)n2C)c1`?
Exocytosis inh: -1; GASC-1 inh: -4; SMARCA2 act: -2; ALR inh: 99*; MIN6 prolif: -7

Results for CCOc1cc2[nH]c(=S)n(CCCN3CCOCC3)c(=O)c2cc1OCC ?
Exocytosis inh: -10; GASC-1 inh: 2; SMARCA2 act: 1; ALR inh: 50; PfM18AAP inh: 19; MIN6 prolif: -2

What do the screens show for `O=S1(=O)C=CCN1Cc1cn(Cc2ccc(Cl)cc2)nn1`?
SMARCA2 act: -3

Results for CCCCC1CC2=C(C(=O)OC(C)(C)O2)C(c2ccc(Cl)cc2)O1 (configuration not stated) ?
Exocytosis inh: 1; SMARCA2 act: -3

How did CC(=O)N1C(=O)c2cccc3cccc(c23)C(=O)N1C(C)=O do in these assays?
GASC-1 inh: -9; ALR inh: -12; PfM18AAP inh: 3; MIN6 prolif: 5

What do the screens show for `O=c1n(S(=O)(=O)c2cccc3cccnc23)c2ccccc2n1S(=O)(=O)c1cccc2cccnc12`?
Exocytosis inh: 68*; GASC-1 inh: 1; ALR inh: -6; PfM18AAP inh: 1; MIN6 prolif: -2

What do the screens show for `Cc1cc(C)n2nc(C(=O)N/N=C/c3ccc(Cl)cc3)nc2n1`?
Exocytosis inh: 1; GASC-1 inh: -4; SMARCA2 act: 0; ALR inh: -5; PfM18AAP inh: -1; MIN6 prolif: 5

How did CCOC(=O)/C(C#N)=C/C=C1/C=CC=CN1C do in these assays?
Exocytosis inh: -5; GASC-1 inh: -1; SMARCA2 act: 3; ALR inh: 95*; PfM18AAP inh: 10; MIN6 prolif: 1

What do the screens show for `COc1ccc(CNC(=O)CSc2nc3c([nH]2)c(=O)n(C)c(=O)n3C)cc1`?
SMARCA2 act: -6

Results for CC1=C(C)/C(=N\OS(=O)(=O)c2ccccc2)C=CC1=O ?
Exocytosis inh: 97*; GASC-1 inh: 5; ALR inh: 28; PfM18AAP inh: -1; MIN6 prolif: -3

What do the screens show for `Cc1ccc(NC(=O)CSc2nnc(-c3ccco3)c(-c3ccco3)n2)cc1`?
Exocytosis inh: 6; GASC-1 inh: -29; SMARCA2 act: -5; ALR inh: 99*; PfM18AAP inh: -2; MIN6 prolif: -3

How did N#CCCN(Cc1ccccc1)C(=S)NC(=O)c1ccccc1 do in these assays?
Exocytosis inh: 2; GASC-1 inh: 6; SMARCA2 act: -4; ALR inh: 98*; PfM18AAP inh: 5; MIN6 prolif: -1

How did Nc1nc(-c2ccccc2)nn1C(=O)c1ccco1 do in these assays?
Exocytosis inh: 1; GASC-1 inh: 3; SMARCA2 act: -3; PfM18AAP inh: -6; MIN6 prolif: 1

What do the screens show for `CCOc1cc(/C=C2\C(=O)NN(c3ccccc3)C2=O)cc([N+](=O)[O-])c1O`?
Exocytosis inh: 0; GASC-1 inh: -9; SMARCA2 act: 2; ALR inh: 95*; PfM18AAP inh: 10; MIN6 prolif: -2

What do the screens show for `COc1cccc(N2CC(C(=O)Nc3nnc(SCc4cccnc4)s3)CC2=O)c1` (configuration not stated)?
Exocytosis inh: -4; GASC-1 inh: 23; SMARCA2 act: 1; ALR inh: -44; PfM18AAP inh: -1; MIN6 prolif: 0

What do the screens show for `CC(C)(C)c1ccc(-c2nnc(SCC(=O)Nc3ccc(S(=O)(=O)Nc4nccs4)cc3)n2Cc2ccco2)cc1`?
SMARCA2 act: -4

What do the screens show for `C(#CC1=CCCCC1)CNCC1CC1`?
SMARCA2 act: 1

How did COC(=O)[C@]12C[C@H](CC(=O)NCc3cccc(C(F)(F)F)c3)C(=O)N(Cc3ccco3)C1=C[C@H](C(C)C)O[C@@H]2C1CC1 do in these assays?
SMARCA2 act: -3

What do the screens show for `COc1ccc(CSC(=S)NNc2ccccc2)cc1`?
Exocytosis inh: 2; SMARCA2 act: 1

Results for COCCN(CCOC)S(=O)(=O)c1ccc(C(=O)Nc2nc(C)c(C(C)=O)s2)cc1 ?
Exocytosis inh: -2; GASC-1 inh: 12; SMARCA2 act: 0; ALR inh: 100*; PfM18AAP inh: -2; MIN6 prolif: -1

How did CCOC(=O)/C=C/C(=O)OCC(=O)Nc1cccc(Br)c1 do in these assays?
Exocytosis inh: 3; GASC-1 inh: -4; SMARCA2 act: 1; ALR inh: 91*; PfM18AAP inh: 0; MIN6 prolif: -1

What do the screens show for `COc1ccc(-c2csc(N)n2)cc1`?
Exocytosis inh: -1; GASC-1 inh: -4; SMARCA2 act: 2; PfM18AAP inh: 2; MIN6 prolif: -1

Results for O=C(N[C@@H](Cc1cccnc1)C(=O)N1CCC[C@H]1C(=O)NC1CCCC1)c1ccc(Cl)c(Cl)c1 ?
SMARCA2 act: -2

How did O=C(c1csc(Nc2ccccc2Cl)n1)N1CCCC1 do in these assays?
Exocytosis inh: -1; GASC-1 inh: -22; SMARCA2 act: 2; ALR inh: 84*; PfM18AAP inh: 0; MIN6 prolif: 0

Results for CCCCCCSc1cccc(-c2nc3ccc(C)cn3c2NC2CCCCC2)c1 ?
Exocytosis inh: -1; GASC-1 inh: 3; SMARCA2 act: -1; MIN6 prolif: -8

What do the screens show for `O=Cc1cn[nH]c1-c1ccccc1`?
Exocytosis inh: 4; GASC-1 inh: 10; SMARCA2 act: 0; ALR inh: -3; PfM18AAP inh: 8; MIN6 prolif: -2

Results for CCOc1ccc(-n2c(SCC(=O)Nc3ccc(Oc4ccccc4)cc3)nnc2-c2ccncc2)cc1 ?
SMARCA2 act: -3
